{
  "source": "PubChem BioAssay (EPA / NIEHS)",
  "note": "Where “and” joins values, the source holds several entries; their conditions need not be identical. Identical values can stand only once. Some compounds were tested as several samples or in several runs, with calls that do not always agree. Calls of active or inactive are those of the source. Rule for the calls: active = hit-call score of the fitted dose curve at least 0.9, where 1 is the maximum; inactive = score below 0.9.",
  "data": [
    {"assay": "ATG_TCF_b_cat_CIS: Attagene CIS-FACTORIAL HepG2 Assay for human T-Cell-Factor with beta-catenin (TCF/b-cat) (AID 2282965)", "details": "HepG2 TCF/beta-catenin cis-reporter transcription, actives raise or lower the signal", "experimental": "ATG_CIS is a cell-based, multiplexed-readout assay that uses HepG2, a human liver cell line, with measurements taken at 24 hours after chemical dosing in a 24-well plate.ATG_TCF_b_cat_CIS is one of 52 assay component(s) measured or calculated from the ATG_CIS assay. It is designed to make measurements of mRNA induction, a form of inducible reporter, as detected with fluorescence intensity signals by Reverse transcription polymerase chain reaction (RT-PCR) and Capillary electrophoresis technology.Data from the assay component ATG_TCF_b_cat_CIS was analyzed into 1 assay endpoint. This assay endpoint, ATG_TCF_b_cat_CIS, was analyzed with bidirectional fitting relative to DMSO as the negative control and baseline of activity. Using a type of inducible reporter, measures of mRNA for gain or loss-of-signal activity can be used to understand the reporter gene at the transcription factor-level as they relate to the gene TCF7 and TCF7L2 and LEF1 and TCF7L1. Furthermore, this assay endpoint can be referred to as a primary readout, because this assay has produced multiple assay endpoints where this one serves a reporter gene function. To generalize the intended target to other relatable targets, this assay endpoint is annotated to the dna binding intended target family, where the subfamily is HMG box protein.\nHuman liver HepG2 cells are transiently transfected with multiple reporter transcription units (MRTUs) in 6-well plates using FuGene 6 reagent (Roche; 3 ml FuGene/1 mg DNA). The MRTU constructs are regulated by a cis-regulating element (promoter). […] A major difference between the CIS and TRANS system is that in CIS activities of endogenous TFs are measured, whereas the TRANS assay evaluates changes in activities of exogenous, chimeric NR-Gal4 proteins. […] At the end of 24 hour incubation, total RNA was isolated using TriZol reagent (Invitrogen). The isolated RNA is then reverse-transcribed using oligo(dT) primer and Mo-MLV reverse transcriptase (Invitrogen) with DNAse I (Ambion) treatment for 30 min. The one-tenth of the produced cDNA was amplified by PCR using Taq DNA polymerase (Invitrogen) and two reporter sequence-specific primers. The PCR products were fluorescently labeled by primer extension with 6-arboxyfluorescein (6-FAM) 5'-labeled reporter sequence-specific primer (2 min at 95 C, 20 s at 68 C and 10 min at 72 C) and these products were digested with 5U of HpaI (New England Biolabs) for 2h at 37 C. The fragments were purified using Qiaquick PCR columns (Qiagen), analyzed on an ABI 3130xL genetic analyzer (Applied Biosystems) with peak positions identified by using a set of X-rhodamine (ROX)-labeled MapMarker1000 molecular weight standards (BioVentures). The raw capillary electrophoresis data was processed using Attagraph software (Attagene).", "values": [
      {"smiles": "CCCSC(=O)N(CCC)CCC", "outcome": "inactive"},
      {"smiles": "CS(=O)(=O)NC(=O)c1cc(Oc2ccc(C(F)(F)F)cc2Cl)ccc1[N+](=O)[O-]", "outcome": "inactive"},
      {"smiles": "Cc1cccc(N)c1N", "AC50": "190 µM (active)"},
      {"smiles": "c1ccc(C2CO2)cc1", "note": "(stereo not given)", "outcome": "inactive"},
      {"smiles": "Cc1ccc(N)c(N)c1", "outcome": "inactive"},
      {"smiles": "CCCCC(CC)COC(=O)c1ccc(C(=O)OCC(CC)CCCC)c(C(=O)OCC(CC)CCCC)c1", "note": "(stereo not given)", "outcome": "inactive"},
      {"smiles": "CN(C)c1ccccc1", "outcome": "inactive"},
      {"smiles": "Nc1ccc(Oc2ccc(N)cc2)cc1", "outcome": "inactive"},
      {"smiles": "C[C@]12C=CC3=C4CCC(=O)C=C4CC[C@H]3[C@@H]1CC[C@@H]2O", "AC50": "47.7 µM (active) and 33.4 µM (active) and 19.4 µM (active)", "outcome": "inactive"},
      {"smiles": "CCN(CC)N=O", "outcome": "inactive"},
      {"smiles": "CC(O)CCO", "note": "(stereo not given)", "outcome": "inactive"},
      {"smiles": "Clc1ccccc1Cl", "outcome": "inactive"},
      {"smiles": "CCCCCOC(=O)c1ccccc1C(=O)OCCCCC", "outcome": "inactive"},
      {"smiles": "N#CC(Br)Br", "outcome": "inactive"},
      {"smiles": "O=C1CCCO1", "outcome": "inactive"},
      {"smiles": "O=C(Oc1ccc(Br)cc1)N1CCN2CCC1CC2", "AC50": "43.3 µM (active)"},
      {"smiles": "O=[N+]([O-])c1ccc(Oc2ccc(Cl)cc2Cl)cc1", "outcome": "inactive"},
      {"smiles": "COc1cc(C=O)cc2c1[C@H](COC(N)=O)[C@]1(OC(C)=O)ON2C[C@H]2[C@@H]1N2C(C)=O", "AC50": "0.157 µM (active)"},
      {"smiles": "O=Cc1ccco1", "outcome": "inactive"},
      {"smiles": "c1ccc2c(c1)-c1cccc3cccc-2c13", "outcome": "inactive"},
      {"smiles": "CC(C)COC(=O)c1ccccc1C(=O)OCC(C)C", "outcome": "inactive"},
      {"smiles": "O=C(N[C@H](c1ccccc1)[C@@H]1CN2CCC1CC2)c1c(Cl)ccc(C(F)(F)F)c1Cl", "outcome": "inactive"},
      {"smiles": "Nc1ccc([N+](=O)[O-])cc1", "outcome": "inactive"},
      {"smiles": "COP(=S)(OC)SCN1C(=O)c2ccccc2C1=O", "outcome": "inactive"},
      {"smiles": "CCOC(=O)[C@]1(c2ccccc2)Oc2ccccc2[C@@H]1N", "outcome": "inactive"},
      {"smiles": "CCNS(=O)(=O)C(F)(F)C(F)(F)C(F)(F)C(F)(F)C(F)(F)C(F)(F)C(F)(F)C(F)(F)F", "outcome": "inactive", "AC50": "169 µM (active)"},
      {"smiles": "C1=Cc2cccc3cccc1c23", "outcome": "inactive"},
      {"smiles": "C=CCc1ccc2c(c1)OCO2", "outcome": "inactive"},
      {"smiles": "O=P(OCCCl)(OCCCl)OCCCl", "outcome": "inactive"},
      {"smiles": "[O-][Cl+]O", "outcome": "inactive"},
      {"smiles": "COC(=O)Nc1nc2ccccc2[nH]1", "outcome": "inactive"},
      {"smiles": "CC(C)(O)c1cnn2c(-c3ccc(F)c(-c4c(F)cccc4C#N)c3)cnc2n1", "AC50": "8.97 µM (active)"},
      {"smiles": "CO[C@@H]1[C@H](OC(=O)NC(=O)CCl)CC[C@]2(CO2)[C@H]1[C@@]1(C)O[C@@H]1CC=C(C)C", "AC50": "39.5 µM (active)"},
      {"smiles": "CCN(CC)CCO", "outcome": "inactive"},
      {"smiles": "CCC(C)c1ccc(O)cc1", "note": "(stereo not given)", "outcome": "inactive"},
      {"smiles": "N#CC(Br)(Br)C(N)=O", "AC50": "165 µM (active)"},
      {"smiles": "CCCCOC(=O)c1ccccc1C(=O)OCc1ccccc1", "outcome": "inactive"},
      {"smiles": "CCCCCCCCCCCCCN1CC(C)OC(C)C1", "note": "(stereo not given)", "outcome": "inactive"}
    ]}
  ]
}
